This is part of a sample that, as a whole, favours compounds with a hit. Of some 83,000 tested, about 20% had one in any assay.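 Method: cells in 96-well plates; compound added at one concentration; 48 h incubation; percent growth measured; values under 10 scored active.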 Unmarked numbers belong to inactive results. The source made the active and inactive calls.

The test system of the assay is NCI-H522 lung. Briefly: NCI-60 one-dose screen, 48 h (100 = growth as untreated, 0 = no growth, -100 = all killed). The following applies: 10 µM unless noted.
In the case of `Cc1cc2ccccc2c[n+]1CC(=O)c1ccc(-c2ccccc2)cc1`, the growth is 26.8%.

As to `COC(=O)c1ccc2c(c1)n(Cc1ccc3ccccc3c1)c[n+]2Cc1ccc2ccccc2c1`, the growth was 26.3%.

`Cc1c(Cl)cccc1NC(=O)c1sc2nc3c(cc2c1N)CCCCC3`: the growth is 10%.

On to `C=C1C(=O)O[C@H]2[C@H]1CC/C(COC(=O)c1cn(C)c3ccccc13)=C\CC[C@@]1(C)O[C@@H]21`, for which the growth was -85.1% (active).

Turning to `Sc1cccc2cccnc12`, the growth is -12.6% (active).

With `O=C(CCl)N1CCCc2ccccc21`, the growth was 96.8%.

For the molecule `Cc1cccc(C)c1NC(=O)CN(CC(C)C)CC(O)COc1ccccc1` (configuration not stated), the growth is 82.3%.

Regarding `OCCNc1nc(NCCO)nc(Nc2ccc(C3=NN(c4cc(Cl)cc(Cl)c4)C(c4ccc(Cl)cc4)C3)cc2)n1` (configuration not stated), the growth was 58.9%.

For `CC(C)(C)c1nn(-c2ccccc2)c2c1COCN2Cc1ccc(Cl)cc1`, the growth is 4.77% (active).

As to `NS(=O)(=O)c1ccc(N2Cc3cc(Cl)ccc3OC3=C2C(=O)N(CC2CCCCC2)C3=O)cc1`, the growth was -68.6% (active).

Regarding `C#C[C@@]1(O)[C@@H](CO)O[C@@H](n2cc(-c3ccco3)c3c(N)ncnc32)[C@@H]1O`, the growth is 61.7%.

In the case of `NC(=O)CN1C(=O)c2ccccc2C1=O`, the growth is 88.3%.

Regarding `CC1CCCN(CCCCCOc2ccc3oc4ccc(Cl)cc4c(=O)c3c2)C1` (configuration not stated), the growth is 71.1%.

In the case of `O=c1[nH]c(-c2cccc(F)c2)cc2cc(F)ccc12`, the growth is 11.3%.

Turning to `O=C(O)COc1ccc2c(=O)c3sc4c(=O)c5ccccc5c(=O)c4c3c(=O)c2c1`, the growth is 10.9%.

As for `CCOC(=O)/C=C1\SC(=Nc2ccc(C#N)cc2)N(CCN2C(=O)/C(=C/C(=O)OCC)SC2=Nc2ccc(C#N)cc2)C1=O`, the growth is 36.4%.

In the case of `COC(=O)/C=C1\SC(=Nc2ccc(F)cc2)N(CCc2c[nH]c3ccccc23)C1=O`, the growth was 68.3%.

For the molecule `CCN1CCN(Cc2ccc(NC(=O)c3cccc(C#Cc4cccc5[nH]nc(N)c45)c3)cc2C(F)(F)F)CC1`, the growth was -84.7% (active).

With `CC[C@H](Nc1ncnc2nc[nH]c12)c1nc2cccc(CC(=O)c3ccc(C(=O)NO)cc3)c2c(=O)n1-c1ccccc1`, the growth was 51.4%.

Consider `CC(=O)OCC1OC(OC2C(COC(C)=O)OC(OCCC[S-])C(OC(C)=O)C2OC(C)=O)C(OC(C)=O)C(OC(C)=O)C1OC(C)=O.[Au+].c1ccc(CN2[CH-]N(Cc3ccccc3)C(c3ccccc3)=C2c2ccccc2)cc1` (configuration not stated), for which the growth was -30.8% (active).

For the molecule `O=S(=O)(O)c1ccc(N=NSc2ccc3ccccc3c2)cc1`, the growth is 97%.

With `C[C@H]1[C@H](C)CC[C@]2(C(=O)OCCOCCOCC[P+](c3ccccc3)(c3ccccc3)c3ccccc3)CC[C@]3(C)C(=CC[C@@H]4[C@@]5(C)CC[C@H](OC(=O)C(Cl)Cl)C(C)(C)[C@@H]5CC[C@]43C)[C@H]12`, the growth was -15.3% (active).

Regarding `O=c1c2ccccc2oc2ccc(OCCCCCN3CCCCCC3)cc12`, the growth was 69.9%.

As to `Nc1c(C(=O)Nc2ccccn2)sc2nc3c(cc12)C(=O)CCC3`, the growth was 12%.

On to `COc1ccc(-n2cc(-c3ccc(Cl)c(Cl)c3)[nH]c2=O)cc1OC`, for which the growth is 85.2%.

Regarding `Cc1ccc(C(=O)/C(=C/c2ccc([N+](=O)[O-])cc2)S(=O)Cc2ccccc2)cc1` (configuration not stated), the growth is -32% (active).

For the molecule `C=CCn1c(CN2CCN(c3cc4c(cc3F)c(=O)c(C(=O)O)cn4C3CC3)CC2)n[nH]c1=S`, the growth is 87.9%.

As for `CC(=O)c1ccc(NC(=O)CSc2nnc(-c3cc(-c4ccc(C)cc4)nc4ccccc34)o2)cc1`, the growth is 23.2%.

Consider `Cn1cc(-c2ccc3c(c2)ncn3-c2ccc(CC(=O)Nc3cc(C(C)(C)C)on3)cc2)cn1`, for which the growth was 32.8%.

Consider `CN(C)[C@@H]1C(=O)C(C(N)=O)=C(O)[C@@]2(O)C(=O)C3=C(O)c4c(O)cc(CN5CCc6ccccc6C5)c(Cl)c4C[C@H]3C[C@@H]12`, for which the growth was -79.3% (active).

As to `CC(=O)Oc1c2c(nc3c1c1ccccc1n3Cc1ccccc1)-c1ccccc1C2`, the growth was 51%.

In the case of `CC(C)(C)c1nc2c(s1)c1nc(N)ncc1c1ccc(NS(=O)(=O)c3c(F)cccc3F)c(F)c12`, the growth was 50.3%.

As to `COc1cc(C(=O)N2CCN(c3ccccc3OC)CC2)c(NC(=O)c2cnccn2)cc1OCc1ccccc1`, the growth is 73.7%.

`c1ccc(-c2cn3ccnc3c(-c3ccc4c(c3)ncn4C3CCCCC3)n2)cc1`: the growth is 83.9%.

As for `C#Cc1ccccc1NC(=O)c1sc2nc3c(cc2c1N)CCCCC3`, the growth is 71.5%.

`O=C1[C@@H](OS(=O)(=O)CC(F)(F)F)[C@H](c2ccc(F)cn2)N1c1cc2c3ccccc3ccc2c2ccccc12`: the growth was 35.7%.

Turning to `CC(C)CSc1nc(Nc2ccccc2)c(C#N)c(-c2ccc(F)cc2)n1`, the growth is 59.1%.

The values above are taken from PubChem BioAssay (NCI).
